From PubChem BioAssay
GPR151 ag: activators of human GPR151; PathHunter beta-arrestin GPR151 cells, luminescence; AID 1508602; activation, % at 11.2 µM; 1% of 650,000 active; Q8TDV0; in the data active = activation above about 4.9%;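 note: 0% = median of compound wells and 100% = cells with positive control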
TEAD-YAP block: TEAD-YAP interaction inhibition. inhibition, % at 9.12 µM. HEK-TIYL cells, TEAD-Gal4/YAP UAS-luciferase luminescence. 1.4% of 640,000 active; in the data active = inhibition above about 32%;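 note: 0% = median of test compound wells and 100% = reference inhibitor wells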
MITF primary: inhibitors of human MITF | O75030 | AlphaScreen MITF homodimerization, bead proximity signal | inhibition, % at 2.6 µM | 0.91% of 650,000 active | AID 1259374; in the data active = inhibition above about 50%;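 note: 0% = vehicle wells with protein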
FBW7 act: activators of human E3 ligase FBW7 | Q969H0 | AlphaScreen FBW7–phospho-cyclin E peptide binding, activator screen | normalized activity (activation), % at 26.1 µM | 0.13% of 650,000 active | AID 1259310; in the data active = normalized activity above about 1.9%;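 note: purified mutant Fbw7 with reduced substrate affinity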
Target sequence (Q969H0 whole entry, looked up): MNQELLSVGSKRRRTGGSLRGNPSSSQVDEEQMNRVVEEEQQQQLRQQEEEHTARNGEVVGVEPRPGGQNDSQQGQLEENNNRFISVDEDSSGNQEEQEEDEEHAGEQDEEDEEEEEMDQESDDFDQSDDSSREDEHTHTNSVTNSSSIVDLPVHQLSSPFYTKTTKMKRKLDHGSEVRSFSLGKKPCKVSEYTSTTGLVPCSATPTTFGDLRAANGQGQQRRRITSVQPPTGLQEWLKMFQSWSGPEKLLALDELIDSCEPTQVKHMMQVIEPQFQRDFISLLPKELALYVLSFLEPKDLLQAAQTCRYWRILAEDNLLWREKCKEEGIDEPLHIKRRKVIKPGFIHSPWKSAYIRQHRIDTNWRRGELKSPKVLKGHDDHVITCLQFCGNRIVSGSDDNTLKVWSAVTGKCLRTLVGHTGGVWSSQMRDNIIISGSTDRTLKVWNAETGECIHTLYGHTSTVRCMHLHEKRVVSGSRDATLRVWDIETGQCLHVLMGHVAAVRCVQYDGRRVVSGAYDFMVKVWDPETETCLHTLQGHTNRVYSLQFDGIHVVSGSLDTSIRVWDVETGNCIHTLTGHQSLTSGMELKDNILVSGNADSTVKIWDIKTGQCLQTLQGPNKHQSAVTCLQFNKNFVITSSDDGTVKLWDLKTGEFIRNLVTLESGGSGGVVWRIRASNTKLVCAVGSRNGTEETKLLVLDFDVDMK
An asterisk follows results filed as active; · = no result shown. Most compounds without a hit are left out; they make up all but 3.4% or so of the library.

SMILES	GPR151 ag	TEAD-YAP block	MITF primary	FBW7 act
COc1ccc(O)c(CN2CCN(Cc3cccc(C)c3)CC2)c1	0	-4	72*	0
Cc1cncc2cccc(N3CCNCC3)c12	-1	38*	14	0
O=C1NC(=S)NC(=O)C1=Cc1cc2c(cc1[N+](=O)[O-])OCO2	0	-1	86*	-1
CC1O[C@@H](OC2C[C@@H](O)[C@]3(CO)[C@H]4[C@H](O)C[C@]5(C)C(C6=CC(=O)OC6)CC[C@]5(O)[C@@H]4CC[C@]3(O)C2)C(O)[C@@H](O)[C@H]1O (stereo partly drawn)	0	·	-1	0
CC(=O)NC1C(OC2OC(CC(O)C3OC(n4ccc(=O)[nH]c4=O)C(O)C3O)C(O)C(O)C2NC(=O)/C=C\CCCCCCCCCC(C)C)OC(CO)C(O)C1O (stereo not drawn)	0	64*	-3	0
Cc1ccccc1-n1c(C)nc2ccc(Br)cc2c1=O	1	-5	14	0
COCc1cc(C2SCC(=O)Nc3c2c(=O)[nH]n3C2CCOC(C)(C)C2)ccc1OC (stereo not drawn)	-1	6	24	0
COc1ccc(N2CCN(Cc3ccc(F)cc3F)CC2)cc1	-2	-3	56*	0
O=C1NC(=S)NC(=O)C1=Cc1ccc(-c2ccc(C(=O)O)c(O)c2)o1	0	-7	82*	0
O=C1NC(=S)N(c2ccc(F)cc2)C(=O)/C1=C/c1ccco1	0	-5	63*	-1
CC(=O)O[C@@H]1C[C@@]2(C)[C@H](c3ccoc3)C[C@H]3O[C@]32[C@]2(C)C(=O)C(O)=C3C(C)(C)C(=O)C=C[C@]3(C)C12 (stereo partly drawn)	3	72*	9	0
O=c1c2ccccc2nc(/C=C/c2ccc([N+](=O)[O-])o2)n1-c1cccc(O)c1	0	34*	3	0
CC(C)N(C(=O)CCl)c1ccccc1	1	33*	-2	0
CC(=O)Nc1ccc(C=C(C#N)C#N)cc1	1	4	13	1
COc1ccc(N2C(=O)/C(=C/c3ccc(Br)o3)C(=O)NC2=S)cc1	-1	9	60*	0
CCOC(=O)C1C2NC(=S)N(c3ccccc3OC)C1(C)Oc1c(OC)cccc12 (stereo not drawn)	0	-8	5	0
COc1ccc2[nH]cc(CN(C)C)c2c1	2	12	9	1
C[C@H]1CCC/C=C/[C@@H]2C[C@H](O)C[C@H]2[C@H](O)/C=C/C(=O)O1	-3	68*	11	0
O=C(CCl)Nc1ccc(Cl)cc1C(=O)c1ccccc1	2	35*	10	0
COC(=O)Nc1nc2ccccc2[nH]1	-3	35*	-11	0
O=[N+]([O-])c1cccc(CN2CCN(c3ccc(F)cc3)CC2)c1	2	-4	45	0
c1c2c(cc3c1OCCO3)C1(CCCC1)CNC2	0	7	9	0
CCCCC[C@H]1C(=O)O[C@H](C)[C@H](NC(=O)c2cccc(NC=O)c2O)C(=O)O[C@@H](C)[C@@H]1OC(=O)CC(C)C	2	52*	-3	0
CCN1CCN(c2ccc(C(C)=O)cc2F)CC1	-1	7	12	0
NC(Cc1cc(O)c(O)cc1O)C(=O)O (stereo not drawn)	0	-7	62*	0
SMILES	GPR151 ag	TEAD-YAP block	MITF primary	FBW7 act
O=[N+]([O-])c1ccc(C2NCc3ccc4c(c3-n3cccc32)OCO4)cc1 (stereo not drawn)	0	6	8	0
COc1ccc2c(c1)COC1(CCN(C(=O)N[C@@H](C)c3ccccc3)CC1)O2	-1	12	19	0
O=C(Nc1ccncc1)C(=O)c1cn(Cc2ccc(Cl)cc2)c2ccccc12	-1	45*	8	0
COc1ccc(CN2CCN(CC(C)C)C(CCO)C2)c(C)c1C (stereo not drawn)	0	10	13	0
COc1ccccc1-n1c(/C=C/c2ccc(N(C)C)cc2)nc2ccccc2c1=O	0	-12	-16	2.3*
COc1cc(/C=C2\C(=O)NC(=O)N(c3ccc([N+](=O)[O-])cc3)C2=O)ccc1OCC(=O)O	0	12	9	0
CCCCCCCC(=O)N1c2ccc(C)cc2C2CN(C)CCC21 (stereo not drawn)	0	3	7	1
c1cncc(-c2noc(C3CCN(CCc4c[nH]c5ccccc45)CC3)n2)c1	1	5	3	0
CC(C)c1cccc(C(C)C)c1OCCCNCCO	1	-1	0	0
c1ccc(C2=NN(c3ccccc3)N(c3ccccc3)N2)cc1	4	76*	-9	0
CCCOc1ccc(/C=C(/C)[N+](=O)[O-])cc1OC	-1	37*	-14	0
CCOc1ccc(-c2nc(CSCC(=O)N3CCC4(CC3)OCCO4)c(C)o2)cc1	1	53*	-2	0
C=CCOC(=O)C1C2NC(=S)NC1(C)Oc1ccccc12 (stereo not drawn)	0	36*	0	0
CCN1CCN(Cc2ccc(OC)c(Br)c2)CC1	0	-9	-7	0
COc1ccc(Cl)cc1NC(=O)c1c(O)c2c(n(Cc3ccco3)c1=O)CCCC2	1	12	11	0
CC(C)=CCC[C@]1(C)C=Cc2c(O)c3c(c(CC=C(C)C)c2O1)O[C@]12C(=CC4C[C@@H]1C(C)(C)O[C@@]2(C/C=C(/C)C(=O)O)C4=O)C3=O	1	75*	6	0
CC(=O)O[C@H]1C[C@H](O[C@H]2[C@@H](O)C[C@H](O[C@H]3[C@@H](O)C[C@H](O[C@H]4CC[C@@]5(C)C(CCC6C5C[C@@H](O)[C@]5(C)[C@@H](C7=CC(=O)OC7)CC[C@]65O)C4)O[C@@H]3C)O[C@@H]2C)O[C@H](C)[C@H]1O[C@@H]1O[C@H](CO)[C@@H](O)[C@H](O)[C@H]1O (stereo partly drawn)	2	100*	16	0
N#Cc1c(/N=C/c2c(O)n(Cc3ccco3)c(=O)[nH]c2=O)sc2c1CCCC2	1	-7	53*	-1
O=c1[nH]c(=S)n(Cc2ccco2)c(O)c1C=NCc1cccs1	0	-3	19	0
CCC1CCCCN1C(=O)c1ccc(N2CC3CC(C2)c2cccc(=O)n2C3)c(N)c1 (stereo not drawn)	1	-7	-9	0
COc1cccc(CN(CCN(C)C)C(=O)Cc2ccc(-c3cn[nH]c3)cc2)c1	1	2	-8	0
O=C1NC(=O)N(Cc2ccco2)C(=O)/C1=C\c1cn(Cc2ccccc2)c2ccccc12	0	0	28	0
COc1cc(Br)c(CN2CCN(CCO)CC2)cc1OC	-1	-5	16	0
COc1ccc(CN2CCN(c3ccc(F)cc3)CC2)c(OC)c1	-1	1	23	0
Cc1cccc(OCC(=O)Nc2cc(Cl)c([N+](=O)[O-])cc2C)c1	-1	-7	-14	0
CCN(CC)c1ccc(N=Cc2c(O)[nH]c(=O)[nH]c2=O)cc1	-1	15	66*	0
Cc1cc(N(C)C)cc(C)[n+]1OC(=O)N(c1ccccc1)c1ccccc1	0	64*	-2	0
